Test results taken from the supplement of paper PMC6555819.

Assays:
Test in all cases: PBM binding z-score (relative to random genomic background probes); higher = stronger binding; sequences stand for … in GC…GCGATTGACAGCGTAGAATGAAGG
[1] = system: FXR:RXRa (NR concentration 270 nM, RXRa partner concentration 90 nM)
In short: (§1)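 Each nuclear receptor dimer, without ligand, was incubated for 1 h on custom Agilent 4×180K protein-binding microarrays. Binding was detected with antibodies against each partner (one per run), and scanned fluorescence was regression-normalized. The binding z-scores are referenced to random human genomic background probes.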

[2] = system: LXRa:RXRa (NR concentration 270 nM, RXRa partner concentration 90 nM)
In short: as §1

[3] = system: LXRa homodimer (NR concentration 270 nM)
In short: as §1

[4] = system: LXRb:RXRa (NR concentration 270 nM, RXRa partner concentration 90 nM)
In short: as §1

[5] = system: LXRb homodimer (NR concentration 270 nM)
In short: as §1

[6] = system: PPARa:RXRa (NR concentration 270 nM, RXRa partner concentration 90 nM)
In short: as §1

[7] = system: PPARg:RXRa (NR concentration 180 nM, RXRa partner concentration 90 nM)
In short: as §1

[8] = system: PPARg:RXRa 270nM:90nM, anti-RXR (NR concentration 270 nM, RXRa partner concentration 90 nM)
In short: as §1

[9] = system: PPARg:RXRa 30nM:10nM, anti-RXR (NR concentration 30 nM, RXRa partner concentration 10 nM)
In short: as §1

[10] = system: PPARg:RXRa 90nM:30nM, anti-RXR (NR concentration 90 nM, RXRa partner concentration 30 nM)
In short: as §1

[11] = system: PPARg:RXRa DBDmut IVT, anti-RXR (DBD mutation: RXRa K156A/R161A, NR concentration 270 nM, RXRa partner concentration 90 nM)
In short: as §1

[12] = system: PPARg:RXRa IVT, anti-PPARg (NR concentration 270 nM, RXRa partner concentration 90 nM)
In short: as §1

[13] = system: PPARg DBDmut:RXRa IVT, anti-PPARg (DBD mutation: PPARg1 K132A/R137A, NR concentration 270 nM, RXRa partner concentration 90 nM)
In short: as §1

[14] = system: PPARg DBDmut IVT, anti-PPARg (DBD mutation: PPARg1 K132A/R137A, NR concentration 270 nM)
In short: as §1

[15] = system: PPARg homodimer (NR concentration 180 nM)
In short: as §1

[16] = system: PXR:RXRa (NR concentration 270 nM, RXRa partner concentration 90 nM)
In short: as §1

[17] = system: PXR homodimer (NR concentration 270 nM)
In short: as §1

[18] = system: RARa:RXR (NR concentration 270 nM, RXRa partner concentration 90 nM)
In short: as §1

[19] = system: RARa homodimer (NR concentration 270 nM)
In short: as §1

[20] = system: RARb:RXRa (NR concentration 270 nM, RXRa partner concentration 90 nM)
In short: as §1

Sequence	PBM binding z-score [1]	PBM binding z-score [2]	PBM binding z-score [3]	PBM binding z-score [4]	PBM binding z-score [5]	PBM binding z-score [6]	PBM binding z-score [7]	PBM binding z-score [8]	PBM binding z-score [9]	PBM binding z-score [10]	PBM binding z-score [11]	PBM binding z-score [12]	PBM binding z-score [13]	PBM binding z-score [14]	PBM binding z-score [15]	PBM binding z-score [16]	PBM binding z-score [17]	PBM binding z-score [18]	PBM binding z-score [19]	PBM binding z-score [20]
CGTCCAAGGTCATAGGATGTCAGTGAAGACAGAT	7.4	5.86	1.1	4.02	0.568	5.6	4.69	5.42	1.9	3.95	3.22	3.9	1.13	0.513	2.45	4.69	1.15	4.58	0.89	5.08
ATCTCTAGGTAAGACTCAGTTCAGTGATGAACGC	0.343	0.402	0.634	0.249	0.676	0.268	0.294	0.427	0.243	0.302	1.78	1.28	1.15	1.33	1.36	0.974	1.63	0.24	0.763	0.357
CTACCAAGGTGATCAAGGTCGTTGATTACTATTC	0.873	0.837	0.0949	1.29	-0.12	1.65	0.258	0.508	-0.15	0.529	1.11	1.31	0.364	-0.201	0.492	2.22	1.77	1.33	0.0994	1.32
ACAACGAGGGCAATGAGTTGATAGCACGGGTGGC	0.234	0.0424	-0.326	-0.109	-0.343	0.835	1.33	0.403	-0.00945	0.211	2.73	2.02	0.439	0.354	0.382	1.76	4.64	0.401	-0.285	2.15
ATCTCTAGGTAAAGCTCAGTGAAAGATCGATAGA	0.281	0.0459	-0.107	-0.256	0.358	0.297	0.103	0.333	0.3	0.095	2.67	1.38	0.778	0.893	0.544	-0.131	0.14	0.258	0.432	0.0103
CGACCAAGGTCAATGCTAGGTCAGTGAAAGCATT	6.54	5.4	1.97	3.95	0.214	4.99	3.99	4.62	1.63	3.37	3.29	3.59	-0.925	-0.0967	4.22	4.59	0.845	5.71	0.803	5.03
TCGAGTAGGTAACCAATGGGGCATTCAGCTTTCT	-0.177	0.0243	-0.581	0.362	-0.995	0.488	-0.0874	0.632	1.08	0.602	2.5	1.74	-0.421	-0.752	-0.5	-0.372	-0.877	-0.292	-0.817	0.0352
ATCTCTAGGTAACAAGTTCAGTTAAAGAGAGGAC	0.755	0.963	0.655	0.642	0.936	1.62	1.48	2.05	0.996	1.57	2.97	2.91	1.33	1.39	1.31	1.79	1.75	0.869	1.39	1.71
ATCTCTAGGTAAAAGATCAGTGAATCCCGAGGAT	0.18	-0.223	0.0922	-0.31	0.167	2.45	4.48	5.32	4.13	5.66	2.47	2.26	1.02	0.762	0.847	-0.177	-0.245	0.0916	0.407	-0.0842
TCTTGCAGATCAACAGGAGGTTAAGAAAGATCGA	-0.0407	0.769	0.0202	0.679	-0.645	1.11	-0.141	0.718	1.89	1.63	0.996	0.188	0.472	0.407	-0.378	0.713	-0.172	0.812	-0.193	0.489
CCGACTGGGGCGAAGGTTACCATACTCAGTACGA	-0.11	-0.108	-0.381	0.654	-1.24	3.09	7.04	7.02	5.36	6.85	1.13	2.83	-0.805	-0.462	0.137	0.261	-0.624	0.961	-0.33	0.726
TCTTGTAGATCAAAGGTTAAGAATGCCGAAGCCT	2.11	2.06	0.248	1.94	0.134	4.68	7.84	7.95	8.02	8.37	2.34	3.51	1.47	0.478	1.27	1.95	-0.149	2.85	0.414	1.87
ACAGACAGCTGAGTGAAGGTAACTCAGCTGGACG	-0.287	-0.122	-0.822	-0.496	-0.626	-0.464	0.214	-0.699	-0.617	-0.561	-0.835	-0.364	-0.856	-0.718	-1.12	-0.593	-0.603	-0.513	-0.693	-0.274
CGCCCAAGGTCAGAGAGGTCAGTGAATGCCGAGT	6.04	4.89	3.24	4.24	-0.135	4.86	3.1	4.03	0.767	2.55	2.95	2.94	-0.485	-0.732	3.98	5.86	11.8	5.47	3.01	5.09
AGTCAAAGTTCACTAGGTAACTTAAGATTCAGCT	5.3	5.02	3.26	3.15	1.21	4.91	6.82	6.55	3.6	5.72	2.47	4.8	2.06	1.17	1.24	4.02	2.95	3.07	1.01	4.73
CTCGAAAGGTCGGTTGAGATGAGTATACGGATAA	1.6	1.27	0.0638	1.32	-0.0369	2.34	0.617	0.887	0.602	0.615	-0.21	0.247	0.456	0.37	0.803	1.01	0.26	1.37	0.533	2.86
CAAACTAGGTCAAGGTTAAAGTCGGTTTGTGCCA	4.21	3.75	1.17	2.93	0.57	5.22	9.29	8.04	6.64	9.18	8.28	8.73	1.13	0.568	2.77	3.05	0.428	3.41	0.337	4.2
ATACCAAGGTGATAGTGAGGTCGTTGATACTAAC	1.53	1.39	0.943	1.4	0.0823	1.81	0.759	0.98	0.458	0.738	0.454	1.64	0.276	0.701	1.01	3.17	1.94	2.23	0.553	1.51
GCTATTAGATGAAAGGGCAACCGAATGATTCTCG	-0.0836	0.345	0.21	0.469	-0.27	2.46	3.72	5.46	4.56	5.76	0.363	1.35	0.246	0.212	0.834	0.424	-0.122	0.795	0.15	1.94
GCGACTGGGGCATCAGCAGGTCACCATAACTTAA	0.886	1.37	0.749	2.27	-0.977	2.79	2.16	2.13	0.0296	1.03	4	4.06	-0.0316	-0.625	2.67	2.2	0.0166	3.04	0.0286	2.53
GATGCAGGGTCAGCTAGAGGCCAGAGTATGGAAA	4.25	2.59	-0.565	2.29	-0.68	4.37	2.67	2.66	0.448	1.74	0.505	1.63	-0.437	-1.46	2.73	3.3	-0.237	4.56	0.285	4.1
CATCCAGGGTCAGCTAGGCCAGAGTAGGGACGGC	4.57	3.12	-0.152	2.1	0.239	4.34	2.97	3.3	0.549	1.89	0.695	2.52	0.576	0.124	1.54	2.31	-0.182	3.25	0.407	4.03
CCGATTAGGTTATGGGGCATTCAGGCAACGGTGA	0.472	0.574	-0.0892	0.58	-0.609	1.58	2.14	3.35	1.63	2.83	2.29	2.29	-0.258	-1.33	1.18	0.0495	-0.245	0.615	0.0747	1.37
TAGCCTAGGTCATGCGGGCTAGTATAGTGTCGGC	3.65	2.96	0.103	1.54	-0.594	3.43	2.07	2.14	0.00724	0.957	1.62	2.81	-0.158	-0.27	0.331	1.07	-0.632	1.97	-0.868	3.86
ATCTCTAGCTAAAGATAGTTCAGTGAATGCAAAT	-0.338	-0.141	0.164	0.199	0.452	0.345	0.318	-0.271	-0.0381	-0.201	-0.205	-0.237	1	0.169	0.538	0.463	0.542	0.855	0.543	0.329
CGTCCAAGGTCATAGGAGGTCAGTGGAGACAGAT	7.92	7.55	5.5	6.44	1.44	5.76	5.84	5.73	2.93	4.69	3.31	4.65	1.06	-0.0581	7.55	6.94	6.61	5.94	4.42	5.39
